Active and inactive are the calls of the source.
Key:
[1] = optical density shifts of acrAB sulA E. coli – strain DRC41, OD650, 48 h, E. coli filamentation inducer project, primary screen (AID 1152); conditions: higher = more signal, called active from +8 up or from −8 down;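 further: E. coli MC1000 strain DRC41 lacking acrAB efflux pump and sulA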
[2] = probe aLefty1 binding on compound microarray – biochemical, small-molecule microarray, 635/667 nm fluorescence, primary screen (AID 1153); conditions: higher = more signal;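 further: score merges spot fluorescence with signal-to-noise ratio from the scanned slide images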
[3] = plasmodial surface anion channel blockers, osmotic lysis – cell-based, P. falciparum Indochina, OD700, 1 h, primary screen (AID 1154); conditions: P. falciparum Indochina infected RBC osmotic lysis, higher = more signal, called active from +8 up or from −8 down
[4] = plasmodial surface anion channel blockers, osmotic lysis – cell-based, P. falciparum Indochina, OD700, 2 h, primary screen (AID 1155);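 further: lysis reports solute entry through the parasite surface anion channel PSAC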; conditions: P. falciparum Indochina infected erythrocytes, higher = more signal, called active from +8 up or from −8 down
[5] = changes in parasitized red cell lysis, either direction – P. falciparum Indochina, OD700, 3 h, PSAC antagonist project, primary screen (AID 1156); conditions: P. falciparum-infected erythrocytes, osmotic lysis, higher = more signal, called active from +8 up or from −8 down
[6] = plasmodial surface anion channel blockers, osmotic lysis – cell-based, P. falciparum Indochina, OD700, 18 h, primary screen (AID 1157); conditions: P. falciparum Indochina infected erythrocytes, osmotic lysis OD700, 18 h; higher = more signal, called active from +8 up or from −8 down
[7] = S6 kinase pathway phospho-S6 level changes – cell-based, A549, cytoblot, luminescence, serum-stimulated, primary screen (AID 1158); conditions: 5 h, higher = more signal;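 further: serum-stimulated A549 lung adenocarcinoma cells; signal is phosphorylated S6 detected by cytoblot immunostaining with HRP secondary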
[8] = target: NADPH oxidase 2 (Homo sapiens) (UniProt P04839); assay: compounds shifting NOX2 Amplex Red fluorescence – cell-based, HEK293-NOX2, PMA-stimulated, NOX inhibitor project, primary screen (AID 1159); conditions: 45 min, higher = more signal, called active from +8 up or from −8 down; further: test concentration not given here
[9] = target: NADPH oxidase 4 (Homo sapiens) (UniProt Q9NPH5); assay: compounds shifting NOX4 Amplex Red fluorescence – cell-based, HEK293-NOX4, tetracycline-induced, NOX inhibitor project, primary screen (AID 1160); conditions: HEK293-NOX4, Amplex Red H2O2 fluorescence, 45 min; higher = more signal, called active from +8 up or from −8 down
[10] = target: NADPH oxidase 5 (Homo sapiens) (UniProt Q96PH1); assay: compounds shifting NOX5 Amplex Red fluorescence – cell-based, HEK293-NOX5, NOX inhibitor project, primary screen (AID 1161); conditions: HEK293-NOX5, ionomycin, 45 min, higher = more signal
Chain of NADPH oxidase 5 (Homo sapiens) (Q96PH1 whole entry, looked up): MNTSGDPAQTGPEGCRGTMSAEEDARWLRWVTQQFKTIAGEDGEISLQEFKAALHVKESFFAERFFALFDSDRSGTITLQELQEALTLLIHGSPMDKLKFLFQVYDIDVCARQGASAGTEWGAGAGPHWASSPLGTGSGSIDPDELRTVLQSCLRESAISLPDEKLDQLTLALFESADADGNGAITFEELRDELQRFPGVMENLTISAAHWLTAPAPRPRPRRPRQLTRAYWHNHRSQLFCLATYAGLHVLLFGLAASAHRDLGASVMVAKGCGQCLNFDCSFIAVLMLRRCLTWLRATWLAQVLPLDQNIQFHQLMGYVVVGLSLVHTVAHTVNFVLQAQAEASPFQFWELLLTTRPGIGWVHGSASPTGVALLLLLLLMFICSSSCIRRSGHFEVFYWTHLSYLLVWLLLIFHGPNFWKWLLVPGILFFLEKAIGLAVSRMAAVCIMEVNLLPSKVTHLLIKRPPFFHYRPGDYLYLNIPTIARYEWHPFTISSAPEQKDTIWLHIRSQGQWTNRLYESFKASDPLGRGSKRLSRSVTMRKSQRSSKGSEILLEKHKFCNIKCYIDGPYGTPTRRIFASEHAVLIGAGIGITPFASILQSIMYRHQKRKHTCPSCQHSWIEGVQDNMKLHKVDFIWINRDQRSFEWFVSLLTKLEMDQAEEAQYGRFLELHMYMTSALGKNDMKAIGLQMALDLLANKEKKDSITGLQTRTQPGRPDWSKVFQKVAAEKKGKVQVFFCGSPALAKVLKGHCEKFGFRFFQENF

Chain of NADPH oxidase 2 (Homo sapiens) (P04839 whole entry, looked up): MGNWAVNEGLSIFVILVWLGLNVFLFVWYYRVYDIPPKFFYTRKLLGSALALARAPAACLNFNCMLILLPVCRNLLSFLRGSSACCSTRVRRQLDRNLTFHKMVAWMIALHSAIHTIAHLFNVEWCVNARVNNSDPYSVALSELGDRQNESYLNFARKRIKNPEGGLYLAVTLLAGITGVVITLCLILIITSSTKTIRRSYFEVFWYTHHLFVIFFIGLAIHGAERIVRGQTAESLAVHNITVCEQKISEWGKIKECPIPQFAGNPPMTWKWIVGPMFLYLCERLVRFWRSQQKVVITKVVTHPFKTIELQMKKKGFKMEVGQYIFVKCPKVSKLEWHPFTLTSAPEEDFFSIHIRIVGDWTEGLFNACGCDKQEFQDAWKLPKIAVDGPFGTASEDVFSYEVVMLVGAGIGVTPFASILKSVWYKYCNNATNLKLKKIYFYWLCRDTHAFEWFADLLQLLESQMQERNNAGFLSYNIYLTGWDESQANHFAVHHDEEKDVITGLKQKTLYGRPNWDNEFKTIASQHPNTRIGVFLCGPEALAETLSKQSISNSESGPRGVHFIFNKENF
Chain of NADPH oxidase 4 (Homo sapiens) (Q9NPH5 whole entry, looked up): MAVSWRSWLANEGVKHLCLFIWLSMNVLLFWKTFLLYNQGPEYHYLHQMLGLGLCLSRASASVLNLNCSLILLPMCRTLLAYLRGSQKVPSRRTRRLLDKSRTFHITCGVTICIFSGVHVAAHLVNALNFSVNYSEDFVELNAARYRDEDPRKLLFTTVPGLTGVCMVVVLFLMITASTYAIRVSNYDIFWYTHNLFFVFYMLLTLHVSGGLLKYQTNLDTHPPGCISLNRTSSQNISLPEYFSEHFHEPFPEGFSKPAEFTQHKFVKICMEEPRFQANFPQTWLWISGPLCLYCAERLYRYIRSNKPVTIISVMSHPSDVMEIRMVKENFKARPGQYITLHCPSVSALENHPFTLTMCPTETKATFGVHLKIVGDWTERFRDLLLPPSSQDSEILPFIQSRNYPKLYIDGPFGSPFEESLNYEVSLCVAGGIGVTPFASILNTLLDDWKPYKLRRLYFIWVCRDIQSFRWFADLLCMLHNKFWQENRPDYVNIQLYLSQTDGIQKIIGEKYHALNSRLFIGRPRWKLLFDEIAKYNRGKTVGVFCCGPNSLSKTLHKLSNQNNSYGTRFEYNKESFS

SMILES | z-score [1] | composite z-score [2] | z-score [3] | z-score [4] | z-score [5] | z-score [6] | z-score [7] | z-score [8] | z-score [9] | z-score [10]
C=C(CCCC)C(=O)CC[C@H](OC(=O)c1ccccc1-c1ccccc1C(=O)O)c1cccc(OCCO)c1 | -0.497 (inactive) | -0.147 | 8.46 (active) | 1.77 (inactive) | 1.97 (inactive) | 0.478 (inactive) | -0.363 | 0.976 (inactive) | -0.462 (inactive) | -1.74
C=C(COC)/C(=C/C[C@@H](OC(C)=O)c1cccc(OCCO)c1)c1cnc2ccccc2c1 | 0.441 (inactive) | 0.106 | 22.7 (active) | 4.9 (inactive) | 0.377 (inactive) | 1.58 (inactive) | 0.249 | -1.21 (inactive) | -0.77 (inactive) | -2.27
[N-]=[N+]=NCc1ccccc1[C@H]1OC(c2ccc(OCCCO)cc2)=N[C@@]1(CCS(=O)(=O)c1ccccc1)C(=O)NCCN1CCOCC1 | -0.265 (inactive) | 0.877 | 27.1 (active) | 13.2 (active) | 1.38 (inactive) | 1.99 (inactive) | -0.124 | 0.636 (inactive) | 1.33 (inactive) | 1.65
COC(=O)[C@@]1(Cc2ccccc2)[C@H]2c3cc(C(=O)N(C)C)n(Cc4nc5ccccc5[nH]4)c3C[C@H]2CN1C(=O)c1ccccc1 | 0.989 (inactive) | 0.0063 | 4.51 (inactive) | -0.2 (inactive) | 0.57 (inactive) | -0.949 (inactive) | 0.965 | -0.273 (inactive) | 0.839 (inactive) | -0.155
COC(=O)[C@@]1(Cc2ccc(F)cc2)[C@H]2c3cc(C(=O)N4CCCC4)n(CCc4c[nH]c5cc(F)ccc45)c3C[C@H]2CN1C(=O)c1ccccc1 | -1.22 (inactive) | 0.429 | 1.76 (inactive) | 0.456 (inactive) | 1.86 (inactive) | 0.984 (inactive) | 0.593 | 0.361 (inactive) | 1.9 (inactive) | 2.01
CN1C(=O)C2C=CC(C(O)COCc3ccccc3)N(Nc3ccc([N+](=O)[O-])cc3[N+](=O)[O-])C2C1=O (stereo not given) | -0.416 (inactive) | 0.332 | 3.59 (inactive) | 1.4 (inactive) | -0.0794 (inactive) | 1.05 (inactive) | -0.859 | 0.223 (inactive) | -2.17 (inactive) | -0.914
Cc1ccc(S[C@]2(C(=O)NCc3ccccc3)CC(=O)N(Cc3ccccc3Cl)[C@@H]2c2ccc(CO)cc2)cc1 | -0.71 (inactive) | -0.0536 | 3.22 (inactive) | 0.328 (inactive) | 2.98 (inactive) | 0.254 (inactive) | -0.121 | -0.703 (inactive) | -0.666 (inactive) | -0.778
CC(C)C[C@@H]1NC(=O)[C@@H]2C[C@H](C(=O)NCCCCCNC(=O)CS)[C@H](c3ccc(O)cc3)N2C1=O | 2.03 (inactive) | 0.165 | 0.625 (inactive) | -0.37 (inactive) | 0.768 (inactive) | -0.73 (inactive) | 2.48 | -1.18 (inactive) | -1.35 (inactive) | -3.05
CN1C2C=C(c3ccc(CO)cc3)C(C3C(=O)N(C(N)=O)C(=O)C32)C1C1CC1 (stereo not given) | 0.149 (inactive) | -0.104 | 0.944 (inactive) | 0.411 (inactive) | -0.103 (inactive) | 0.0864 (inactive) | -0.0656 | -1.57 (inactive) | -1.29 (inactive) | -0.739
CCOC(=O)C[C@H]1[C@H](OC(=O)c2ccc(-c3ccccc3)cc2)[C@@H](NC(=O)C2CCCCC2)c2cc(OCCCO)ccc2N1C(=O)Cc1ccc(OC)cc1 | -0.815 (inactive) | 0.0315 | 2.23 (inactive) | 0.166 (inactive) | -0.816 (inactive) | 0.0141 (inactive) | 0.571 | -0.289 (inactive) | 1.21 (inactive) | 0.732
CN1C(=O)C2C(C1=O)C1C=C(CCCO)C2C(C2CC2)N1C (stereo not given) | 0.667 (inactive) | -0.0683 | -0.452 (inactive) | -0.72 (inactive) | 0.139 (inactive) | -1.17 (inactive) | 1.82 | -0.0367 (inactive) | -0.274 (inactive) | 0.53
CC1CC/C=C\[C@H]2OC34C=CCN(C(C)C)C(=O)[C@H]3N(C(C)CO)C(=O)[C@@H]4C2C(=O)O1 (stereo not given in full) | 1.9 (inactive) | 0.0043 | 1.07 (inactive) | 0.217 (inactive) | 1.06 (inactive) | 0.184 (inactive) | 1.65 | 0.273 (inactive) | -0.381 (inactive) | 1.45
CCOC(=O)C[C@H]1[C@H](OC(=O)c2cc3ccccc3oc2=O)[C@@H](NC(=O)c2ccc(-c3ccccc3)cc2)c2cc(OCCCO)ccc2N1C(=O)Cc1ccc(OC)cc1 | -0.601 (inactive) | -0.0162 | 20.3 (active) | 5.12 (inactive) | 0.557 (inactive) | 1.04 (inactive) | -0.192 | 1.38 (inactive) | 1.08 (inactive) | 1.23

Source: PubChem BioAssay
